Compound activity from PubChem BioAssay.
sEH activator: increases human soluble epoxide hydrolase activity; P34913; purified human sEH enzymatic activity, activator screen; activation, % at 2 µM; actives 0.04% (n = 91,000); AID 717; in the data active means activation above about 37%
CYP2C19 inh: inhibitors of human CYP2C19; CYP2C19 Supersomes, luciferin-H EGE luminescence, 30 min; inhibition, % at 5 µM; actives 21% (n = 96,000); AID 778;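 active means CYP2C19 inhibition above a set limit at 5 µM in the primary screen, cut at about 50% in these data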;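 further: plate controls were negative control wells for no effect and 2.5 mM tranylcypromine positive control for full effect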
Target sequence (P33261 whole entry, looked up): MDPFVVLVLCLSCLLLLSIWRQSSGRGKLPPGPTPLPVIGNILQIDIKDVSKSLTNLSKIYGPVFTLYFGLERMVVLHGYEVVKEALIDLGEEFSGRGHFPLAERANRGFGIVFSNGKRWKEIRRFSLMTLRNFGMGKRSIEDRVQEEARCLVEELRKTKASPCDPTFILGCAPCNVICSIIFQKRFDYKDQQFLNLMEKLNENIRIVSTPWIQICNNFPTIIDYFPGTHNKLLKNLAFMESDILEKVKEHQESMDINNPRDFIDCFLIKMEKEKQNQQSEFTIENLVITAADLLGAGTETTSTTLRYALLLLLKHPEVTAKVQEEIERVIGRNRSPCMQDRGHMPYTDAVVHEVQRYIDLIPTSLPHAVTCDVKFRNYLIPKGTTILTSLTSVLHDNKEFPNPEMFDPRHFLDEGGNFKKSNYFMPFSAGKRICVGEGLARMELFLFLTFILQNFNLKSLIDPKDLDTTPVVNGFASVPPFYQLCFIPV
sEH inhibitor: soluble epoxide hydrolase (human) inhibition; recombinant human sEH enzymatic activity assay; inhibition, % at 2 µM; P34913; actives 0.34% (n = 91,000); in the data active means inhibition above about 80%
CYP2C19 act: activators of human cytochrome P450 2C19 | P33261 | recombinant CYP2C19, luciferin-H EGE luminescence; stronger effect = higher value; 0 = fully inhibited enzyme, 1 = untreated enzyme | activation factor at 5 µM | 96,000 tested, under 10 active | AID 1025;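 active means activation factor of at least 2 at 5 µM in the primary screen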;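 further: 0 = wells with 2.5 mM tranylcypromine and 1 = vehicle-only wells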
CYP2C9 inh: inhibitors of human CYP2C9. P11712. CYP2C9 Supersomes, luciferin-H conversion, luminescence. inhibition, % at 5 µM. actives 20% (n = 96,000). AID 777;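 active means blocking of liver enzyme CYP2C9 beyond about 50% at 5 µM, limit read from the data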
CYP2C9 act: activators of human CYP2C9 | P11712 | recombinant CYP2C9, luciferin-H conversion, luminescence; stronger effect = higher value; factor 1 = untreated enzyme, 0 = blocked | actives 1.4% (n = 96,000) | activation factor at 5 µM;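 active means activation factor of 2 or more for CYP2C9 at a 5 µM dose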;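 further: 0 = sulfaphenazole-blocked wells and 1 = vehicle-only wells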
Numbers without * were called inactive. Hits are enriched below; roughly 27% of the tested compounds scored in any of these assays.

`Cc1cccc(C)c1NC(=O)c1sccc1SCc1cccc(C(F)(F)F)c1` gave sEH activator -3, CYP2C19 inh 69*, sEH inhibitor 4, CYP2C19 act 0.3, CYP2C9 inh 73* and CYP2C9 act 0.3.
For CN(c1cccc(NC(=O)c2ccc(Cl)c(S(=O)(=O)Nc3ccccc3)c2)c1)S(C)(=O)=O the results were sEH activator -27, CYP2C19 inh 85*, sEH inhibitor 27, CYP2C19 act 0.2, CYP2C9 inh 97* and CYP2C9 act 0.
Screening COc1ccc(S(=O)(=O)Nc2ccccc2OC)cc1C returned sEH activator -2, CYP2C19 inh 100*, sEH inhibitor 1, CYP2C19 act 0, CYP2C9 inh -186 and CYP2C9 act 2.9*.
For O=P(O)(c1ccc(Cl)cc1)c1ccc(Cl)cc1 the results were sEH activator 17, CYP2C19 inh 27, sEH inhibitor -15, CYP2C19 act 0.7, CYP2C9 inh 44 and CYP2C9 act 0.6.
Screening FC(F)(F)c1nc(-c2cccs2)ncc1-c1nnnn1-c1ccc(Cl)cc1 returned sEH activator 7, CYP2C19 inh -3, sEH inhibitor -5, CYP2C19 act 1, CYP2C9 inh 52* and CYP2C9 act 0.5.
`CCc1ccc(NC(=O)C2(c3ccccc3)CC2(Cl)Cl)cc1` (stereo not drawn) gave sEH activator -8, CYP2C19 inh 33, sEH inhibitor 9, CYP2C19 act 0.7, CYP2C9 inh 40 and CYP2C9 act 0.6.
`N#CC1=C(N)NC(SCC(=O)Nc2ccccc2)=C(C#N)C12CCCCC2` gave sEH activator 0 and sEH inhibitor -1.
Screening Cc1cc(=O)[nH]c(Cc2ccc(OC(C)C)cc2)n1 returned sEH activator 7, CYP2C19 inh 22, sEH inhibitor -7, CYP2C19 act 0.8, CYP2C9 inh -2 and CYP2C9 act 1.
`Cc1cccc(C)c1NC(=O)CSc1nnc([C@H](C)NC(=O)OC(C)(C)C)o1` gave sEH activator -8, CYP2C19 inh 18, sEH inhibitor 9, CYP2C19 act 0.8, CYP2C9 inh 27 and CYP2C9 act 0.7.
CCOc1ccc(OCCSc2nc3ccccc3[nH]2)cc1 was read as sEH activator -8 and sEH inhibitor 11.
O=C(CSc1nc2scc(-c3ccco3)c2c(=O)n1-c1ccccc1)N1CCOCC1 was read as sEH activator 2, CYP2C19 inh 13, sEH inhibitor 2, CYP2C19 act 0.9, CYP2C9 inh 21 and CYP2C9 act 0.8.
Cc1ccc(-c2nnc3sc(C4COc5ccccc5O4)nn23)cc1 (stereo not drawn) was read as CYP2C19 inh 2, CYP2C19 act 1, CYP2C9 inh -1 and CYP2C9 act 1.
For N#Cc1cc2ccccc2nc1SCC(=O)Nc1ccc(S(=O)(=O)N2CCCC2)cc1 the results were sEH activator -80, CYP2C19 inh 38, sEH inhibitor 79, CYP2C19 act 0.6, CYP2C9 inh 90* and CYP2C9 act 0.1.
`CC1CC(C)CN(C2CCN(Cc3cccnc3)CC2)C1` (stereo not drawn) gave sEH activator 14, CYP2C19 inh 3, sEH inhibitor -12, CYP2C19 act 1, CYP2C9 inh 12 and CYP2C9 act 0.9.
Screening COCCCNC(=O)CN(c1cccc(Cl)c1)S(C)(=O)=O returned CYP2C19 inh 14, CYP2C19 act 0.9, CYP2C9 inh -28 and CYP2C9 act 1.3.
CCC(=O)N1CCN(c2ccc(Cl)cc2NC(=O)c2ccc(N3CCCC3)c([N+](=O)[O-])c2)CC1 was read as sEH activator -2, CYP2C19 inh 42, sEH inhibitor 0, CYP2C19 act 0.6, CYP2C9 inh 36 and CYP2C9 act 0.6.
For O=C(CCCn1c(=S)[nH]c2cc3c(cc2c1=O)OCO3)N1CCN(c2ncccn2)CC1 the results were sEH activator 20, CYP2C19 inh 2, sEH inhibitor -20, CYP2C19 act 1, CYP2C9 inh 50* and CYP2C9 act 0.5.
For CC(=O)NCCC(=O)Nc1sc2c(c1-c1nc3ccccc3[nH]1)CCCC2 the results were CYP2C19 inh 36, CYP2C19 act 0.6, CYP2C9 inh 61* and CYP2C9 act 0.4.
`O=C(CCNS(=O)(=O)c1cccc2nsnc12)NCc1cccs1` gave sEH activator -14, CYP2C19 inh 16, sEH inhibitor 12, CYP2C19 act 0.8, CYP2C9 inh -67 and CYP2C9 act 1.7.
`Cc1cc(NC(=O)C2C3C(=O)N(Cc4ccc(Cl)cc4)C(C(=O)NCc4ccccc4)C34C=CC2(C)O4)no1` (stereo not drawn) gave sEH activator 7, CYP2C19 inh 40, sEH inhibitor -9, CYP2C19 act 0.6, CYP2C9 inh 83* and CYP2C9 act 0.2.
CN(CC(=O)NCC1CCCO1)S(=O)(=O)c1cc(Cl)ccc1Cl (stereo not drawn) was read as sEH activator 1, CYP2C19 inh 64*, sEH inhibitor 0, CYP2C19 act 0.4, CYP2C9 inh -221 and CYP2C9 act 3.2*.
